# aSyn rescue: qHTS of alpha-syn Inhibitors | Yeast expressing alpha-synuclein, growth rescue, BacTiter-Glo, 24 h | Potency, µM (top dose mostly 46.1 µM), inactives show at the top dose growth rescue (activation), usual class: activators | 0.14% of 370,000 active | AID 652106, 2013; further: % of control where 0% means no effect; nearly all actives have a fitted effect of over 65% in size
#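 Readout is rescue of growth in alpha-synuclein-expressing yeast, so inhibitors of toxicity appear as activators. Growth after 24 hr at 30 deg C in galactose medium is quantified by luminescence.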
# FUS yeast rescue: qHTS for Suppressors of FUS Proteinopathy: Primary screen using FUS-linked yeast assay; S. cerevisiae FUS-expressing, growth rescue, OD600, 24 h; Potency, µM (top dose mostly 76.6 µM), hits mostly activators; 0.24% of 390,000 active; AID 1347120, 2019;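 further: plate controls were DMSO vehicle for no effect and reference control for full effect; nearly all actives have a fitted effect of over 55% in size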
#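 S. cerevisiae expressing FUS from galactose induction served as the toxicity model. Growth after 24hr at 30C, read as absorbance at 600 nm, indicates suppression of toxicity; compounds dosed at several concentrations.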
# Abeta yeast res: qHTS for compounds that reverse cellular toxicity of Amyloid beta (A-beta) peptide in yeast: Primary Screen. yeast expressing A-beta42, growth rescue, OD600, 48 h; response scale: 0% DMSO, 100% iron-clioquinol control. Potency, µM (titrated, usually from 46.1 µM), hits mostly activators. 0.063% of 410,000 active; further: nearly all actives have a fitted effect of over 55% in size
#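 Yeast growth medium received pinned compounds, then yeast cells expressing toxic A-beta were added; plates incubated at 30 C for 48 hr. Growth read as absorbance at 600 nm, normalized to DMSO and equimolar FeCl3 plus clioquinol controls.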
# TDP-43 yeast inh: qHTS of TDP-43 Inhibitors; TDP-43 expressing yeast growth rescue, BacTiter-Glo, 24 h; 1.8% of 410,000 active; Potency, µM (doses to about 46.1 µM), inactives show at the top dose growth rescue (activation), actives largely listed as activators; further: % of control where 0% means no effect; nearly all actives have a fitted effect of over 50% in size
#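 In this qHTS, compounds that restore growth of yeast expressing TDP-43 appear as activators. Cells (OD600=0.02, galactose medium, raffinose-pregrown) are incubated with compound 24 hr at 30 deg C and growth is quantified by BacTiter-Glo.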
# Active calls of the source: *; i = inactive; ? = inconclusive; . = no result shown; [ ] = another dose, or the depositor's remark. Most compounds without a hit are left out; they make up all but 2.1% or so of the library. The call rests on the fitted dose curve; in most records, active means well fitted curve in the direction sought with a large enough effect; inconclusive means small, poorly fitted or top-dose-only effect, or another doubt; inactive means no such curve, though single readings can be large; an effect the other way counts as inactive or inconclusive. Potency means the concentration at half of the fitted maximal effect.
SMILES,aSyn rescue,FUS yeast rescue,Abeta yeast res,TDP-43 yeast inh
COc1ccccc1OCC(=O)Nc1nc(-c2ccc(Br)cc2)ns1,.,i,i,11.9%
O=C(CS(=O)(=O)c1ccccc1)Nc1nc(-c2ccc(F)cc2)cs1,-6.5%,i,i,?
COc1ccc(-c2nnc(SCC(=O)Nc3ccc(Cl)cc3)n2C)cc1,0.0%,i,i,-12.3%
Cc1ccc(Cn2c(C)c3cnn(CC(=O)N4CCN(c5cc(C)ccc5C)CC4)c(=O)c3c2C)cc1,.,?,i,15.8µM*
COc1ccc(-c2ccc(C(=O)N3CCOCC3)c3occc23)c(C)c1,?,i,i,10µM*
O=S(=O)(/C(=C/c1ccc(C(F)(F)F)cc1)c1nc2ccccc2[nH]1)c1ccccc1,-7.2%,i,i,10µM*
CC1=C(C(=O)Nc2ccc([N+](=O)[O-])cc2)C(c2cccc(C(F)(F)F)c2)NC(=S)N1c1ccccc1 (stereo unspecified),-3.2%,10µM*,i,0.0%
COc1ccc(CC(=O)OCC(=O)Nc2ncc(Cl)cc2Cl)cc1OC,-6.0%,i,i,-7.3%
COc1cccc(Cn2nc(SC)c(S(=O)(=O)c3ccccc3)c2N(C(C)=O)C(C)=O)c1,.,i,i,20µM*
CCOC(=O)c1ccc2oc(=O)n(Cc3ccccc3)c2c1,.,i,i,7.94µM*
O=C(O)Cn1c(-c2cccs2)cc2cc(Cl)ccc21,.,i,i,17.8µM*
CC1=C(C#N)C(=O)NC(=O)/C1=C\c1ccc(-c2ccc(C)cc2[N+](=O)[O-])o1,4.8%,i,i,31.6µM*
Cc1ccc(NC(=O)c2sccc2-n2cccc2)c(C)c1,6.6%,i,i,22.4µM*
O=C(c1ccncc1)N1CCN(c2cc(-c3ccccc3)nc3cc(-c4cccc(Cl)c4)nn23)CC1,?,i,i,?
COCCn1c(SCc2cnc(-c3ccccc3)s2)nnc1-c1ccncc1,-5.8%,i,i,1.8%
O=C(CCNS(=O)(=O)c1ccc(Br)cc1)NC1CCCCC1,6.3%,?,i,0.2%[0.397 µM]
COc1ccc(S(=O)(=O)Oc2ccc3ccccc3c2)cc1,-0.9%,.,i,?
c1ccc2c(c1)Cn1c-2nc2ccccc21,-10.0%,i,i,-36.8%
CCOc1ccc(NC(=O)CN(c2cccc(C(F)(F)F)c2)S(C)(=O)=O)cc1,3.7%,i,i,12.6µM*
Cc1ccc(CC2(C)C(=O)Nc3c(Cl)ccc(Cl)c32)cc1 (stereo unspecified),17.8µM*,i,i,0.0%
CC(=O)c1cccc(Nc2nc(-c3sc(C)nc3C)cs2)c1,-5.6%,i,i,11.2µM*
N#CCC(=O)N/N=C/c1ccc(Sc2nc3ccccc3s2)o1,0.2%,3.55µM*,i,?
COc1cccc(C(O)c2nc(-c3cccc(F)c3)cs2)c1 (stereo unspecified),16.5%,i,i,22.4µM*
CCc1ccc2occ(CC(=O)NCc3ccccc3)c2c1,.,i,i,11.2µM*
C/C=C/c1ccc2c(c1)O[C@H](CN(C)CC1CCOCC1)[C@@H](C)CN([C@H](C)CO)S2(=O)=O,?,i,i,0.0%
SMILES,aSyn rescue,FUS yeast rescue,Abeta yeast res,TDP-43 yeast inh
CCOC(=O)C1=C(c2ccccc2)NC(SCC(N)=O)=C(C#N)C1c1cccnc1 (stereo unspecified),-0.4%,i,i,0.0%
CC1(Cc2ccc(Cl)cc2)C(=O)Nc2c(Cl)ccc(Cl)c21 (stereo unspecified),?,i,i,-25.9%
Cc1ccc2onc(CC(=O)N3CCN(c4cccc(C)c4C)CC3)c2c1,.,?,i,25.1µM*
O=C1CCC/C(=N\NC(=O)COc2ccc(Cl)cc2)C1,1.0%,i,i,-3.0%[0.397 µM]
Cc1cccc(-c2nc(SCC(=O)Nc3ccc4c(c3)OCCO4)c(-c3ccccc3)[nH]2)c1,.,?,i,35.5µM*
Nc1nonc1C(=O)N/N=C/c1cc(Br)ccc1O,?,i,10µM*,2.82µM*
CCOC(=O)c1c(N)sc(C(N)=O)c1C,1.6%,i,i,13.1%
CCOC(=O)c1cccc(Nc2nc(C(=O)OCC)nc3ccccc23)c1,.,i,i,24.2%[9.22 µM]
CCN(CCCNc1cc2c(c(N)c1S(=O)(=O)O)C(=O)c1ccccc1C2=O)c1ccccc1,-10.0%,i,i,-6.8%
COc1ccc(C2Nc3cccc4cccc(c34)N2)cc1,-7.7%,i,i,?
COC(=O)/C=C1\S/C(=N\N=C\CC(=O)OC)NC1=O,-10.7%,31.6µM*,?,-7.1%
C=C(C)COc1ccc(-c2nc(N)ncc2-c2ccc(Br)cc2)c(O)c1,-43.0%,i,i,20µM*
O=C(OCC1OC2C(Oc3nc(=O)ccn32)C1O)c1ccccc1 (stereo unspecified),0.2%,i,?,7.5%
O=C(NCC1CCCO1)c1ccc(COc2ccccc2Br)cc1 (stereo unspecified),-9.3%,i,i,12.6µM*
COC(C/C=C/C(=O)COCc1ccccc1)OC,6.2%,i,i,12.6µM*
O=C(N/N=C/C=C/c1ccco1)c1ccccc1Cl,9.3%,39.8µM*,i,-6.6%[1.82 µM]
CC(C)Cc1ccc(C(C)C(=O)Nc2ccc(O)cc2)cc1 (stereo unspecified),-15.4%,i,i,11.2µM*
CN(Cc1ccccc1)CC(O)COc1ccc(CNCc2nccn2C)cc1 (stereo unspecified),0.8%,i,i,0.8%
O=S(=O)(Cc1ccccc1)Nc1ccccc1,18.8%,i,i,13.7%
CC(C)[C@H](NC(=O)OC(C)(C)C)c1nnc(S(=O)(=O)Cc2c(F)cccc2Cl)o1,-22.3%,i,i,11.2µM*
O=C(COc1ccccc1)N1CCN(c2ncnc3c2cnn3-c2ccccc2)CC1,8.8%,i,i,14.1µM*
CC(NC(=O)c1ccccc1Br)C1CC2CCC1C2 (stereo unspecified),3.1%,i,i,13.9%
CCOC(=O)c1csc(NC(=O)C2CCCN(S(=O)(=O)c3ccccc3[N+](=O)[O-])C2)n1 (stereo unspecified),.,i,.,.
CC(C)CNC(=S)N(CCO)Cc1cc2cc3c(cc2[nH]c1=O)OCO3,1.3%,i,i,18.8%
CCOC(=O)Cc1csc(SCC(=O)Nc2ccc3[nH]c(=O)[nH]c3c2)n1,-3.9%,i,i,11.1%
O=S(=O)(NCC(c1ccccc1)N1CCc2ccccc21)c1ccc(Cl)cc1 (stereo unspecified),.,?,i,11.2%
Cc1cccc(C)c1NC(=O)CSc1nnc(-c2ccco2)c(-c2ccco2)n1,7.1%,i,i,22.4µM*
COc1ccc(CNC(N)=O)cc1,2.7%,.,i,4.0%

# Screens (PubChem)
